High-throughput results as filed in PubChem BioAssay.
GLP-1R agonist: agonists of human GLP-1 receptor; 0.007% of 380,000 active; Potency, µM (titrated, usually from 45.6 µM), without a hit: top-dose activation, most hits filed as activators; HEK293 GLP-1R CRE-luciferase, luminescence, 4-6 h; cells express a hypersensitive GLP-1R form; P43220; also: % of control where 0% means no effect
Target sequence (P43220 whole entry, looked up): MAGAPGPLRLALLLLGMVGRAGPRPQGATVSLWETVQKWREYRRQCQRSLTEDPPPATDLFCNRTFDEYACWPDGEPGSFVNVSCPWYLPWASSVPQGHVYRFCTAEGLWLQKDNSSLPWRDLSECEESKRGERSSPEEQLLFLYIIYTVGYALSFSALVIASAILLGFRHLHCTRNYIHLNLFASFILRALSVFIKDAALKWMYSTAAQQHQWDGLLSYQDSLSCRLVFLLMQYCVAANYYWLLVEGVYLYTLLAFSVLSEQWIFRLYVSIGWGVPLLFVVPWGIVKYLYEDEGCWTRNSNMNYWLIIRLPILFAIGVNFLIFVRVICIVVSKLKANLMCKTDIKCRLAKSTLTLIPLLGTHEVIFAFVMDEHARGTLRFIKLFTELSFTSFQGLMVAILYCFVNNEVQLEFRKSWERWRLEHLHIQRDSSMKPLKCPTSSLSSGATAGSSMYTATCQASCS
HEK293 tox: cytotoxicity in counter-screen for GLP-1R inverse agonists; HEK293 cAMP-luciferase reporter cells, luminescence, 24 h; Potency, µM (top dose mostly 38.3 µM), inactives show at the top dose activity change, negative = inhibition, usual class: inhibitors; 0.13% of 410,000 active; AID 624418;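 also: loss of luciferase light is scored as toxicity; % is scaled to controls: 0 for no effect and ±100 for the full control effect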
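Compound-treated cells are incubated 24 hr at 37 deg C under 5% CO2 after a 12 hour attachment period, then luciferase detection reagent is added and luminescence is measured following 12 min at room temperature; lowered signal indicates toxicity.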
GLP1R inv ag: GLP-1 receptor (human) inverse agonism | AID 624417 | 1.6% of 410,000 active | HEK293 GLP-1R CRE-luciferase, luminescence, 24 h; GLP-1R form is constitutively active | Potency, µM (titrated, usually from 38.3 µM), for the others: at the top dose activity change, negative = inhibition, hits mostly inhibitors; also: % is scaled to controls: 0 for no effect and ±100 for the full control effect; nearly all actives have a fitted effect of over 55% in size
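Readout was luciferase luminescence, measured 12 min after detection reagent at room temperature. Beforehand, GLP-1R reporter HEK293 cells had sat 12 h, then received compounds for 24 hr at 37 deg C.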
PTHR1 ag: agonists of human PTHR1 parathyroid hormone receptor | HEK293 GP2 PTHR1 cells, GloSensor cAMP luminescence, 1 h | Potency, µM (series often up to 115 µM), inactives show at the top dose activation, actives largely listed as activators | 0.075% of 410,000 active; also: nearly all actives have a fitted effect of over 55% in size
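HEK-293-derived GP2 cells expressing PTHR1 and a GloSensor cAMP reporter, 3,000/well, plated overnight, given luciferin plus IBMX (each 0.5 mM as added) for 1 h at 37 °C, then compound for 1 h at 37 °C. Luminescence was read after 15 min at room temperature.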
* hit, by the source's call; i = inactive; ? = inconclusive; nt = no result given; [ ] = another dose, or the depositor's remark. Rows were chosen to be rich in hits. Some 1.7% of all compounds tested hit in one or more screens of this group. Calls follow the shape of the dose curve; as a rule, active = well fitted curve in the direction sought with a large enough effect; inconclusive = small, poorly fitted or top-dose-only effect, or another doubt; inactive = no such curve, though single readings can be large; an effect the other way counts as inactive or inconclusive. Potency is read from the fitted curve at half-maximal effect.

SMILES | GLP-1R agonist | HEK293 tox | GLP1R inv ag | PTHR1 ag
COc1ccccc1NS(=O)(=O)c1cccc(C(=O)NCC(c2ccccc2OC)N2CCCC2)c1 (stereo not given) | 5% | 11% | ? | -18%
COCCNC(=S)N/N=C(\C)CCc1ccc2c(c1)OCO2 | 46% | ? | ? | -8%
Cc1cc(Nc2cccc(Cl)c2)nc2ccc(NC(=O)COc3ccc(Cl)cc3)cc12 | -1% | -2% | -21% | -7%
CC1CCCN(S(=O)(=O)c2ccc(NC(=O)CN3CCCCC3)cc2)C1 (stereo not given) | 18% | 1% | 22µM* | 17%
O=C1C=CC(=O)N1CCNc1ncc(C(F)(F)F)cc1Cl | 6% | ? | 11µM* | -29%
CCOC(=O)CNC(c1ccccc1)c1cc(Br)ccc1NC(=O)c1cccc(Cl)c1 (stereo not given) | nt | 1% | 8.9µM* | i
COc1ccccc1Nc1nnc(SCc2nnc(-c3cc(OC)c(OC)c(OC)c3)o2)s1 | 18% | -25% | -20% | i
Cc1cccc(N(C)C(=O)C(Cc2ccccc2)NS(=O)(=O)c2cccc3nsnc23)c1 (stereo not given) | nt | -4% | -18% | -9%
CN(C)CCCNC(=O)c1ccc(-c2nc(-c3ccc(Cl)cc3)cs2)cc1 | -5% | ? | 6.3µM* | i
Cc1ccccc1N(C(=O)Cn1nnc(-c2cccs2)n1)C(C(=O)NCCC(C)C)c1ccco1 (stereo not given) | -6% | 6% | 5.6µM* | ?
Cc1cc(C)cc(NC(=O)CCN2C(=O)c3ccccc3Sc3ncccc32)c1 | nt | ? | -8% | ?
COc1ccc(NC(=S)NC(NC(=O)c2cccc(C)c2)C(Cl)(Cl)Cl)c([N+](=O)[O-])c1 (stereo not given) | -8% | ? | 8.9µM* | -15%[57.5 µM]
Cc1ccc(CNC(=O)Nc2cn(CC(C)C)c(=O)c3ccccc23)cc1 | 15% | -2% | -8% | i
CCc1ccc(NC(=O)CSc2nc3c([nH]c4ccccc43)c(=O)n2C)cc1 | nt | -19% | 13% | i
Cc1ccccc1-n1nc(CO)c(C(=O)NCC(c2ccccc2)c2ccccc2)n1 | nt | -4% | ? | -13%
COc1cc2nc(N3CCN(c4cc(C)ccc4C)CC3)nc(N)c2cc1OC | -8% | ? | 5µM* | -1%
CC(C)c1cc(-c2nc(-c3ccc(Cl)cc3)no2)n[nH]1 | nt | 0% | ? | -47%
COC(=O)c1ccc(/C=N/OCC(=O)NC2CCCCCCC2)cc1 | 9% | -3% | 13µM* | i
O=C(Nc1ccc(F)cc1)Nc1ccc(S(=O)(=O)N2CCCC2)cc1 | -1% | -24% | 8.9µM* | -38%
Cc1ccc(CNCc2c(C(=O)O)n(Cc3ccc(C)cc3)c3cc(C)ccc23)cc1 | -6% | ? | ? | -26%
Cc1cc(C)cc(OCC(O)CN2CCN(Cc3ccc4c(c3)OCO4)CC2)c1 (stereo not given) | -1% | 3% | 2.2µM* | -22%
CC1CCN(c2ccc(C(=O)Nc3ccc4c(c3)OCO4)cc2[N+](=O)[O-])CC1 | 1% | -25% | 6.3µM* | -36%
COc1cc(C(=O)Nc2ccc(-c3cc(C(F)(F)F)nn3-c3ccccc3)cc2)cc(OC)c1OC | nt | -6% | 7.9µM* | i
COc1cccc(-n2c(SCc3ccccc3C)nc3c([nH]c4ccccc43)c2=O)c1 | 4% | -9% | ? | -11%
CCc1ccccc1NC(=O)Nc1nnc(N(C)Cc2ccccc2)s1 | nt | -3% | ? | i
SMILES | GLP-1R agonist | HEK293 tox | GLP1R inv ag | PTHR1 ag
Cc1cc(NC(=O)CCCSc2nc(-c3ccco3)cc(C(F)(F)F)n2)n(-c2ccccc2)n1 | 2% | -18% | 8.9µM* | -18%[57.5 µM]
O=C(Cc1c[nH]c2ccccc12)N1CCN(S(=O)(=O)c2ccc(F)cc2)CC1 | 1% | -6% | -15% | i
Cc1ccc(NC(=O)NCCc2c(C)nn(C)c2C)c(Cl)c1 | nt | 0% | 9% | i
O=C1/C(=C\c2cccs2)CCC/C1=C/c1cccs1 | 16% | nt | nt | nt
Cc1cccc(N2CCN(C(=O)C3CCN(S(=O)(=O)c4c(C)noc4/C=C/c4ccccc4F)CC3)CC2C)c1 (stereo not given) | nt | 1% | 3% | i
COc1cc2ccccc2cc1C(=O)N/N=C/c1ccc2c(c1)OCO2 | 11% | ? | 6.3µM* | i
O=C(CC(C(=O)c1ccccc1)c1ccccc1)c1ccccc1 (stereo not given) | 2% | 9% | 10µM* | -7%
COc1ccc(OCC(O)Cn2ccnc2C)cc1 (stereo not given) | -2% | -16% | 10% | 10µM*
COc1ccc(/C=N/Nc2ccccc2)cc1Cn1nc(C)c([N+](=O)[O-])c1C | -2% | -28% | 4µM* | i
CCSc1nnc(NC(=O)NC(CC)(C(F)(F)F)C(F)(F)F)s1 | -30% | ? | 7.1µM* | -28%[57.5 µM]
CCNC(=O)C1Cc2ccccc2CN1S(=O)(=O)c1ccc(F)cc1 (stereo not given) | -3% | 4% | 6% | i
CN1C[C@H]2c3ccccc3Oc3ccc(Cl)cc3[C@@H]2C1 | 13% | nt | nt | nt
Cc1cc(C)c(-n2nnnc2SCC(=O)c2cccs2)c(C)c1 | 10% | 1% | 13µM* | i
CC(C)(C)N1C(=O)[C@H]2[C@@H](c3ccc(Br)cc3)N3C(=O)N(c4ccc(Br)cc4)C(=O)[C@@]3(Cc3ccccc3)[C@H]2C1=O | -6% | -5% | 11µM* | -22%
COc1ccc(S[C@@H](CCN2CC[C@H](NC(=O)OCc3ccccc3)CCC2=O)c2ccccc2)cc1 | -3% | -3% | 3.2µM* | -53%
C=CCn1c(SCC(=O)Nc2c(C)n(C)n(-c3ccccc3)c2=O)nc2sc(C)c(-c3ccccc3)c2c1=O | 4% | -3% | 3.2µM* | -15%[57.5 µM]
CCOc1ccccc1NC(=O)Nc1nnc(N2CCCCCC2)s1 | nt | 0% | 3% | -8%
Cc1ccc(Cn2c(=O)n(Cc3ccccc3Cl)c(=O)c3ccccc32)cc1 | nt | 6% | 6% | -3%
Cc1ccccc1OCC(=O)N1N=C(C(F)(F)F)CC1(O)C(C)(C)C (stereo not given) | -19% | ? | 8.9µM* | i
COc1ccccc1CCNC(=O)C(=O)NCC(c1ccco1)S(=O)(=O)c1ccccc1 (stereo not given) | nt | 11% | 0% | -74%
Cc1ccc(CSc2cn(CC(=O)N3CCCC3)c3ccccc23)cc1 | nt | 1% | ? | i
Cc1ccc(Cn2c(C(=O)O)c(CNCc3ccc(OC(C)C)cc3)c3ccc(C)cc32)cc1 | -6% | ? | 13µM* | -3%
CC1CCN(S(=O)(=O)c2ccc(NC(=O)C3CCN(C(=O)c4ccco4)CC3)cc2)CC1 | 9% | 14% | 2.8µM* | -16%
O=c1c(N2CCN(c3cccc(Cl)c3)CC2)csc2ccccc12 | nt | -17% | -2% | i
COc1ccc([C@@H]2[C@@H]3C(=O)N(C(C)(C)C)C(=O)[C@@H]3[C@]3(Cc4ccc(Cl)cc4)C(=O)N(c4ccc(Br)cc4)C(=O)N23)cc1 | 0% | -5% | 10µM* | -8%
CCOC(=O)C(=CNc1cc(Cl)c(-c2ccco2)c(Cl)c1)C(=O)OCC | 12% | 34% | 10µM* | i
CCOc1cc(C(=O)NCC(C)(C)CNC(=O)c2cc(OCC)c(OCC)c(OCC)c2)cc(OCC)c1OCC | 1% | -13% | 10µM* | i
